Assay results taken from PubChem BioAssay AID1508600 (Functional Genomics Laboratory (NCATS/FGL), 2020).
The campaign covered roughly 53,000 sequences. About 3,700 (7%) were called active.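 Rule for the calls: active = gene knockdowns whose robust z-score for IL-1 alpha signal is at least 2 or at most -2, so actives lie on both sides; inactive = the rest.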 The full list was thinned out, with actives kept by preference.

Assay: Components of the Cytosolic LPS Sensing Pathway: Gene Identification via Genome-wide siRNA Screen;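 note: robust z of the log signal after scaling to non-targeting control siRNA wells of the plate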
Settings: RAW264.7 macrophages, IL-1a HTRF, actives lie on both sides, screened at 100 nM (by protocol), cells primed 5 h with Pam3CSK4 first
In short: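 Knockdown: 100 nM siRNA, 48h, RAW264.7. Stimulation: Pam3CSK4 5 h, then LipidA via TransIT-TKO 24 h. Output: supernatant IL-1a HTRF, negative-control-normalized, log robust z-score; viability by CellTiter-Glo.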

| Sequence | z-score |
| --- | --- |
| GGAAGGAAACUACGAAGGUTT against Edn1 | -0.534 (inactive) |
| GGCAAAUGUGGCCGUGUUUTT against Ccne1 | 0.175 (inactive) |
| GGACUAAUUGGCCUCUGCUTT against Rpl22l1 | 0.638 (inactive) |
| GGAUAGCAAAUUCAUCACATT against Ptprg | -0.214 (inactive) |
| GCUUGAAGUCUCUUGCUGGTT against Nhlrc2 | 3.53 (active) |
| GGAUAACAGAGAUUUCUCCTT against Il15ra | 0.0534 (inactive) |
| GGGAGGACAUCCAGACAAUTT against Fam13b | -0.305 (inactive) |
| GGUUCUUGGAUAAAUCAAGTT against Mrpl40 | 2.41 (active) |
| GGGCAGCAGCAAUUUCUGUTT against Ahcyl1 | 1.39 (inactive) |
| GGAGGACUUUCAGUUAUAUTT against Ogfod3 | 1.32 (inactive) |
| GCUAUUUGACUUGUUGUAATT against Rab30 | 0.269 (inactive) |
| GGCUGCAUGGUACAGAUCUTT against Olfr463 | -2.33 (active) |
| GGCCACAGAGCCAAAGAUUTT against Cdca7 | 0.808 (inactive) |
| GGGAUAUCCCAGAACAAGATT against Vps37a | 0.336 (inactive) |
| GGACUUAUUCGAUAUAGUATT against Nt5c1b | -1.23 (inactive) |
| GGAAUGAGCUGAAUGCAAATT against Psmc5 | -2.08 (active) |
| GCGGUGUGCUGGAUAAUUCTT against Vit | -1.63 (inactive) |
| GGCUUUGAUCAGCAUGAGCTT against Pak4 | -2.07 (active) |
| UACUACAACCGCACAGUGATT against Tmc6 | 0.522 (inactive) |
| GGUCUGUGACGAGAAGCUATT against Rab4a | -1.43 (inactive) |
| GGGUAGUCACUCAAUAAAUTT against Pear1 | -0.54 (inactive) |
| GCUUGAUAUAGUAUCCUUUTT against Prpf38b | -2.05 (active) |
| GGAUUUUUAGUGUUUGACATT against Rab39 | -1.52 (inactive) |

| Sequence | z-score |
| --- | --- |
| CGUUUAUUGUAACCAGAAUTT against Fam168b | 0.263 (inactive) |
| GGACAUUGAGUCAAAAAUCTT against Slc19a2 | -0.966 (inactive) |
| GGCUUUUCACAAAACUGUUTT against Zfp120 | 1.07 (inactive) |
| GGAAUUCCUUCGUUUCCUUTT against Usp2 | 1.64 (inactive) |
| GCUGAGACUUCGAGCCUAUTT against Polr2c | -0.976 (inactive) |
| GGAGAAGAACGAGAAACGUTT against Nyap2 | 0.904 (inactive) |
| GGUAUGAAACCGUAUAAAUTT against Zfp60 | 0.00529 (inactive) |
| GGAGUUCAGGAAAAUUCUUTT against Fsd1l | 0.0551 (inactive) |
| GGAAAUGUUUCUGUUCAUUTT against Nipsnap3b | 0.295 (inactive) |
| GCGUAUGUACCGAUGGCAGTT against Mocs2 | 0.871 (inactive) |
| GGAGUAACAACACAACAUUTT against Mab21l1 | 1.43 (inactive) |
| GCUGAUAAACAUCAGCUACTT against Zdhhc23 | 4.01 (active) |
| GGGAUCAUAAAGAUAACUUTT against Fasn | 2.2 (active) |
| GGAUUCGGACUUCAUAAUCTT against Dpp10 | 0.256 (inactive) |
| GGCUUGAAUAUUAAAGUGATT against Arhgef19 | -0.505 (inactive) |
| GAUUUUCCUCUACUGUCCUTT against U90926 | -0.532 (inactive) |
| CCCGGAAUAAGACAAUUUCTT against Olfr788 | 0.282 (inactive) |
| GCAACAAUGUGGUUCCUAUTT against Rab11a | 0.616 (inactive) |
| CCCUAACAUACUGGAGCUATT against Erfe | 3.56 (active) |
| CCCAAAUACCUACCAUCUCTT against Slc4a9 | -0.44 (inactive) |
| GGAGCUGUGCGGUCUGUUATT against Mul1 | -0.626 (inactive) |
| GGAGGAAAAGAGACAGCUCTT against Kank2 | -2.41 (active) |
| GGAUCAAUGAUACAACUGATT against Il1r1 | -0.976 (inactive) |

| Sequence | z-score |
| --- | --- |
| CGGGUUUCAUUAUUAUUCCTT against Foxa1 | -0.352 (inactive) |
| GGAAAUUACUUUGAUACUCTT against Rfx3 | 1.5 (inactive) |
| CCUUAAGACCGGAUUUUUUTT against Cyp4f14 | 0.64 (inactive) |
| CGAUGACAUCAGGAUUGUUTT against Adgrg7 | -0.124 (inactive) |
| CCUAUGUCAUCAUUGGAGUTT against Tmem45a2 | -0.613 (inactive) |
| GGUCAGCAUUAUCAAGCCUTT against Hsd11b2 | 0.159 (inactive) |
| CCCUCAACCUCCAACCACATT against Ceacam1 | -2.15 (active) |
| GGACGAUGUAUUGUUAUUGTT against Lrp10 | 1.49 (inactive) |
| GGCCUUGAAGCAGAAGUCUTT against Gfra1 | -1.21 (inactive) |
| GCUGACCGGCAUUUACCAUTT against Mcm2 | 2.78 (active) |
| GGCGACGAAGUCACCUAUATT against Carhsp1 | -0.0404 (inactive) |
| CCUGUACUGAACUACUUGATT against Kctd5 | 0.0535 (inactive) |
| GCCACCAGUGAAUAAUACATT against Hyal6 | 0.459 (inactive) |
| CCUCAUAAAUUCACUCUCCTT against Bpifa2 | 0.984 (inactive) |
| GCCAUUAUGACAGAACGCATT against Adra1d | -0.606 (inactive) |
| GGAAAAUUCAGUUUAAUCCTT against Glt8d1 | 0.438 (inactive) |
| GGGACACCAAGUUUUCCAUTT against Paqr7 | 1.63 (inactive) |
| CCAGUCUUAUCUGUAGAAGTT against Obox1 | -1.69 (inactive) |
| GGAUUGCCCUGUGGACAAGTT against Nr4a1 | 0.963 (inactive) |
| GCACGCUAUUGGCUAUGAGTT against BC052040 | -0.0182 (inactive) |
| CGUUAGCUGUUAUGAUCUATT against Cept1 | 0.203 (inactive) |
| GCCAGCCUAAAAAAGAUACTT against Eef1g | 0.254 (inactive) |
| GGCUGUGUCAUCACCAUCUTT against Acot7 | -1.31 (inactive) |
